Laboratory results published in PubChem BioAssay (NCI).
This is part of a sample that, as a whole, favours compounds with a hit. Of some 83,000 tested, about 20% had one in any assay.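 48-hour exposure, single concentration, 96-well plates; percent growth endpoint where 0 means no net growth. Active: below 10.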 Activity calls are given as the source filed them.

Experiments:
Assay in all cases: NCI-60 one-dose screen, 48 h (100 = growth as untreated, 0 = no growth, -100 = all killed)
Details in all cases: 10 µM unless noted
HCT-15 colon = test system: HCT-15 colon
HT29 colon = test system: HT29 colon
SNB-75 CNS = test system: SNB-75 CNS
SNB-19 CNS = test system: SNB-19 CNS
U251 CNS = test system: U251 CNS
PC-3 prostate = test system: PC-3 prostate
SK-MEL-5 melanoma = test system: SK-MEL-5 melanoma
UACC-62 melanoma = test system: UACC-62 melanoma
LOX IMVI melanoma = test system: LOX IMVI melanoma
SK-MEL-28 melanoma = test system: SK-MEL-28 melanoma
SK-MEL-2 melanoma = test system: SK-MEL-2 melanoma
EKVX NSCLC = test system: EKVX NSCLC
SN12C renal = test system: SN12C renal
UO-31 renal = test system: UO-31 renal
TK-10 renal = test system: TK-10 renal
ACHN renal = test system: ACHN renal
CAKI-1 renal = test system: CAKI-1 renal
A498 renal = test system: A498 renal
CCRF-CEM leukemia = test system: CCRF-CEM leukemia
MOLT-4 leukemia = test system: MOLT-4 leukemia

Measured: growth

C[C@@H](CO)[C@@H]1CC[C@]2(C(=O)N3CCN(C)CC3)CC[C@]3(C)[C@H](CC[C@@H]4[C@@]5(C)CC[C@H](O)C(C)(C)[C@@H]5CC[C@]43C)[C@@H]12
inactive: HCT-15 colon 44.3% | HT29 colon 17.6% | SNB-75 CNS 91.4% | SNB-19 CNS 68.7% | U251 CNS 24.1% | PC-3 prostate 64.1% | SK-MEL-5 melanoma 82.9% | UACC-62 melanoma 78.3% | LOX IMVI melanoma 38.7% | SK-MEL-28 melanoma 106% | SK-MEL-2 melanoma 90.1% | EKVX NSCLC 88.4% | SN12C renal 71.9% | UO-31 renal 64.7% | TK-10 renal 113% | ACHN renal 89.6% | CAKI-1 renal 78.2% | A498 renal 89% | MOLT-4 leukemia 39.2%
active: CCRF-CEM leukemia -5.45%

CCNC(=O)Oc1ccc(/C(=C(/C)Cc2ccc(OC)cc2)c2ccc(OCCN3CCCC3)cc2)cc1
inactive: HCT-15 colon 45.9% | SNB-75 CNS 73.8% | SNB-19 CNS 80.4% | U251 CNS 54.3% | PC-3 prostate 66.4% | SK-MEL-5 melanoma 57.7% | UACC-62 melanoma 69.1% | LOX IMVI melanoma 60.8% | SK-MEL-28 melanoma 66.1% | SK-MEL-2 melanoma 110% | EKVX NSCLC 76.2% | SN12C renal 75.6% | UO-31 renal 57.8% | TK-10 renal 88.1% | ACHN renal 92.4% | CAKI-1 renal 82.3% | A498 renal 91.9% | CCRF-CEM leukemia 45.8% | MOLT-4 leukemia 31.6%
active: HT29 colon 7.46%

COc1ccc2nc(SCC(=O)Nc3ccccc3C)[nH]c2c1
active: A498 renal -41.9%
inactive: HCT-15 colon 99.8% | HT29 colon 109% | SNB-75 CNS 82.5% | SNB-19 CNS 95% | U251 CNS 93.5% | PC-3 prostate 84.5% | SK-MEL-5 melanoma 95.7% | UACC-62 melanoma 84.5% | LOX IMVI melanoma 95.6% | SK-MEL-28 melanoma 95.8% | SK-MEL-2 melanoma 101% | EKVX NSCLC 88.4% | SN12C renal 95.2% | UO-31 renal 74.3% | TK-10 renal 105% | ACHN renal 94.4% | CAKI-1 renal 88% | CCRF-CEM leukemia 87.5% | MOLT-4 leukemia 88.8%

C#CC#CC#CC#CC#CC#CC#CC#CCC1OCC(COC(=O)O[C@@H](C(=O)O[C@H]2C[C@@]3(O)[C@@H](OC(=O)c4ccccc4)[C@@H]4[C@]5(OC(C)=O)CO[C@@H]5C[C@H](O)[C@@]4(C)C(=O)[C@H](OC(C)=O)C(=C2C)C3(C)C)[C@@H](NC(=O)c2ccccc2)c2ccccc2)O1 (stereo not given in full)
inactive: HCT-15 colon 66.8% | SNB-19 CNS 18.9% | U251 CNS 17.9% | PC-3 prostate 19.4% | SK-MEL-5 melanoma 23.4% | UACC-62 melanoma 22.3% | LOX IMVI melanoma 26.9% | SK-MEL-28 melanoma 59.2% | SK-MEL-2 melanoma 30.9% | EKVX NSCLC 45.5% | SN12C renal 21.4% | UO-31 renal 81.7% | TK-10 renal 48% | ACHN renal 45.4% | CAKI-1 renal 49.6% | CCRF-CEM leukemia 12.1% | MOLT-4 leukemia 20.7%
active: HT29 colon 5.02% | SNB-75 CNS -25.2% | A498 renal -8.03%

O=C(CCCCCCCCC(=O)N/N=C\c1cc(Cl)ccc1O)N/N=C\c1cc(Cl)ccc1O
active: SK-MEL-5 melanoma -37.9% | UACC-62 melanoma 0.989% | ACHN renal 9.47%
inactive: HCT-15 colon 15.6% | HT29 colon 58.9% | SNB-75 CNS 55.6% | SNB-19 CNS 34.8% | U251 CNS 29.5% | PC-3 prostate 26.6% | LOX IMVI melanoma 14.1% | SK-MEL-28 melanoma 41.7% | SK-MEL-2 melanoma 18.6% | EKVX NSCLC 54.7% | SN12C renal 28.7% | UO-31 renal 19% | TK-10 renal 45.7% | CAKI-1 renal 11.6% | A498 renal 73.4% | CCRF-CEM leukemia 12.1% | MOLT-4 leukemia 15.3%

CO[C@H](C(=O)[C@@H](O)[C@@H](C)O)[C@@H]1Cc2cc3cc(O[C@H]4C[C@@H](O[C@H]5C[C@@H](O)[C@H](O)C(C)O5)[C@H](O)C(C)O4)c(C)c(O)c3c(O)c2C(=O)[C@H]1O[C@H]1C[C@@H](O[C@H]2C[C@@H](O[C@H]3C[C@@H](OC)[C@H](O)C(C)O3)[C@@H](O)C(C)O2)C(O)(O)C(C)O1 (stereo not given in full)
inactive: HCT-15 colon 34.2% | SNB-19 CNS 11.8% | PC-3 prostate 19.4% | EKVX NSCLC 18% | TK-10 renal 12.1% | CCRF-CEM leukemia 34.2% | MOLT-4 leukemia 18%
active: HT29 colon -0.578% | SNB-75 CNS -41.6% | U251 CNS 9.8% | SK-MEL-5 melanoma -51.5% | UACC-62 melanoma -43.5% | LOX IMVI melanoma 3.54% | SK-MEL-28 melanoma -15.5% | SK-MEL-2 melanoma -79.2% | SN12C renal 8.08% | UO-31 renal 3.17% | ACHN renal 0.683% | CAKI-1 renal 6.9% | A498 renal -35.7%

CC1(C)O[C@H]2OC3CCC(=O)CC3(O)[C@H]2O1 (stereo not given in full)
inactive: HCT-15 colon 111% | HT29 colon 98.6% | SNB-75 CNS 95.1% | SNB-19 CNS 107% | U251 CNS 96.5% | PC-3 prostate 82% | SK-MEL-5 melanoma 98.8% | UACC-62 melanoma 107% | LOX IMVI melanoma 96.7% | SK-MEL-28 melanoma 120% | SK-MEL-2 melanoma 102% | EKVX NSCLC 112% | SN12C renal 103% | UO-31 renal 79.5% | TK-10 renal 97.7% | ACHN renal 110% | CAKI-1 renal 101% | A498 renal 95.1% | CCRF-CEM leukemia 106% | MOLT-4 leukemia 112%

COC(=O)C1=Nc2ccc(F)cc2/C1=C\c1sc(Nc2ccc(O)cc2)nc1O
inactive: HCT-15 colon 74.3% | HT29 colon 106% | SNB-75 CNS 33.8% | SNB-19 CNS 45.7% | U251 CNS 46.4% | PC-3 prostate 52.1% | SK-MEL-5 melanoma 60.3% | UACC-62 melanoma 34.3% | LOX IMVI melanoma 64% | SK-MEL-28 melanoma 66.1% | SK-MEL-2 melanoma 47.3% | EKVX NSCLC 89.8% | SN12C renal 85.7% | UO-31 renal 62.6% | TK-10 renal 96.9% | ACHN renal 84.9% | CAKI-1 renal 55.5% | A498 renal 42.4% | CCRF-CEM leukemia 28.2% | MOLT-4 leukemia 30.4%

COC(=O)c1c2c(c(C)[n+]([O-])c1C)C(=O)C=CC2=O
inactive: EKVX NSCLC 98.3% | TK-10 renal 72.9% | A498 renal 60.8%
active: HCT-15 colon -64.8% | HT29 colon 0.769% | SNB-75 CNS -49.1% | SNB-19 CNS -23.8% | U251 CNS -40.8% | PC-3 prostate 3.6% | SK-MEL-5 melanoma -98.5% | UACC-62 melanoma -72.8% | LOX IMVI melanoma -86% | SK-MEL-28 melanoma -82.9% | SK-MEL-2 melanoma -63.1% | SN12C renal -87.7% | UO-31 renal -64.8% | ACHN renal -37.6% | CAKI-1 renal 2.19% | CCRF-CEM leukemia 0.622% | MOLT-4 leukemia -1.84%

CC(=O)N(Cc1ccccc1)c1nc2ccc(O)c(CN(C)C)c2s1
inactive: HCT-15 colon 97.8% | HT29 colon 109% | SNB-75 CNS 79.2% | SNB-19 CNS 100% | U251 CNS 96.2% | PC-3 prostate 90.2% | SK-MEL-5 melanoma 99% | UACC-62 melanoma 93.7% | LOX IMVI melanoma 94.1% | SK-MEL-28 melanoma 107% | SK-MEL-2 melanoma 108% | EKVX NSCLC 89% | SN12C renal 99.2% | UO-31 renal 77% | TK-10 renal 99.6% | ACHN renal 96.8% | CAKI-1 renal 82.8% | A498 renal 66% | CCRF-CEM leukemia 106% | MOLT-4 leukemia 112%

CCCCc1oc2ccccc2c1C(=O)c1ccc(O)cc1
inactive: HCT-15 colon 81.6% | HT29 colon 103% | SNB-75 CNS 62.4% | SNB-19 CNS 91.1% | U251 CNS 85.8% | PC-3 prostate 73% | SK-MEL-5 melanoma 82.6% | UACC-62 melanoma 69.1% | LOX IMVI melanoma 82.7% | SK-MEL-28 melanoma 116% | SK-MEL-2 melanoma 99.8% | EKVX NSCLC 92.3% | SN12C renal 71.2% | UO-31 renal 78.3% | TK-10 renal 101% | ACHN renal 88.8% | CAKI-1 renal 68.4% | A498 renal 90.9% | CCRF-CEM leukemia 51.9% | MOLT-4 leukemia 59.7%

O=c1[nH]cnc2c1C(c1ccc(Br)cc1)c1sc3c(F)cccc3c1O2 (stereo not given)
inactive: HCT-15 colon 99.2% | HT29 colon 104% | SNB-75 CNS 85.1% | SNB-19 CNS 91.8% | U251 CNS 95.9% | PC-3 prostate 82.9% | SK-MEL-5 melanoma 98.7% | UACC-62 melanoma 82.5% | LOX IMVI melanoma 99.2% | SK-MEL-28 melanoma 105% | SK-MEL-2 melanoma 110% | EKVX NSCLC 90.9% | SN12C renal 98.3% | UO-31 renal 76% | TK-10 renal 107% | ACHN renal 95.1% | CAKI-1 renal 82.1% | A498 renal 104% | MOLT-4 leukemia 37%
active: CCRF-CEM leukemia -50.7%

O=C1CCC(C(=O)NN(c2ccccc2)c2ccccc2)N1 (stereo not given)
inactive: HCT-15 colon 103% | HT29 colon 111% | SNB-75 CNS 89.2% | SNB-19 CNS 100% | U251 CNS 103% | PC-3 prostate 14.3% | SK-MEL-5 melanoma 106% | UACC-62 melanoma 94.4% | LOX IMVI melanoma 95% | SK-MEL-28 melanoma 109% | SK-MEL-2 melanoma 105% | EKVX NSCLC 102% | SN12C renal 97.8% | UO-31 renal 85.5% | TK-10 renal 82.8% | ACHN renal 103% | CAKI-1 renal 78% | A498 renal 103% | CCRF-CEM leukemia 22% | MOLT-4 leukemia 50%

Cc1c(Cl)cccc1C(=O)Nc1nc2c(s1)CN(C(=O)Nc1cccc(C(F)(F)F)c1)CC2
inactive: HCT-15 colon 11.8% | SNB-19 CNS 36.7% | U251 CNS 22.2% | UACC-62 melanoma 27.8% | LOX IMVI melanoma 18.9% | SK-MEL-28 melanoma 44.4% | SK-MEL-2 melanoma 37.4% | EKVX NSCLC 46% | SN12C renal 26% | UO-31 renal 27.8% | TK-10 renal 50.9% | ACHN renal 18.3% | CAKI-1 renal 15.9% | CCRF-CEM leukemia 16.7% | MOLT-4 leukemia 15.9%
active: HT29 colon 1.39% | SNB-75 CNS 6.15% | PC-3 prostate 6.43% | SK-MEL-5 melanoma 2.35% | A498 renal -10.2%

CCN1C(=O)N(CC)C2C1NN=c1s/c(=C\c3ccccc3Br)c(=O)n12 (stereo not given)
active: HCT-15 colon 8.51% | HT29 colon 4.72% | U251 CNS 5.61% | SK-MEL-5 melanoma -17.6% | A498 renal -1.67%
inactive: SNB-75 CNS 10.1% | SNB-19 CNS 26.8% | PC-3 prostate 23.2% | UACC-62 melanoma 24.5% | LOX IMVI melanoma 16.3% | SK-MEL-28 melanoma 57.4% | SK-MEL-2 melanoma 51.1% | EKVX NSCLC 47.7% | SN12C renal 24.8% | UO-31 renal 36.2% | TK-10 renal 70.9% | ACHN renal 26.1% | CAKI-1 renal 24.7% | CCRF-CEM leukemia 14.5% | MOLT-4 leukemia 15.2%
